We go through 40 compounds from publication PMC4336329 (PLoS ONE, 2015).

Structures are written as SMILES. Among all 310,000 compounds or so, about 2,200 (0.71%) showed an effect of 50% or more. Effects have a minus sign here. The entries come from a sample that favours strong results as a whole.

Chain of human ether-à-go-go-related gene (hERG) potassium channel (Q12809 whole entry, looked up): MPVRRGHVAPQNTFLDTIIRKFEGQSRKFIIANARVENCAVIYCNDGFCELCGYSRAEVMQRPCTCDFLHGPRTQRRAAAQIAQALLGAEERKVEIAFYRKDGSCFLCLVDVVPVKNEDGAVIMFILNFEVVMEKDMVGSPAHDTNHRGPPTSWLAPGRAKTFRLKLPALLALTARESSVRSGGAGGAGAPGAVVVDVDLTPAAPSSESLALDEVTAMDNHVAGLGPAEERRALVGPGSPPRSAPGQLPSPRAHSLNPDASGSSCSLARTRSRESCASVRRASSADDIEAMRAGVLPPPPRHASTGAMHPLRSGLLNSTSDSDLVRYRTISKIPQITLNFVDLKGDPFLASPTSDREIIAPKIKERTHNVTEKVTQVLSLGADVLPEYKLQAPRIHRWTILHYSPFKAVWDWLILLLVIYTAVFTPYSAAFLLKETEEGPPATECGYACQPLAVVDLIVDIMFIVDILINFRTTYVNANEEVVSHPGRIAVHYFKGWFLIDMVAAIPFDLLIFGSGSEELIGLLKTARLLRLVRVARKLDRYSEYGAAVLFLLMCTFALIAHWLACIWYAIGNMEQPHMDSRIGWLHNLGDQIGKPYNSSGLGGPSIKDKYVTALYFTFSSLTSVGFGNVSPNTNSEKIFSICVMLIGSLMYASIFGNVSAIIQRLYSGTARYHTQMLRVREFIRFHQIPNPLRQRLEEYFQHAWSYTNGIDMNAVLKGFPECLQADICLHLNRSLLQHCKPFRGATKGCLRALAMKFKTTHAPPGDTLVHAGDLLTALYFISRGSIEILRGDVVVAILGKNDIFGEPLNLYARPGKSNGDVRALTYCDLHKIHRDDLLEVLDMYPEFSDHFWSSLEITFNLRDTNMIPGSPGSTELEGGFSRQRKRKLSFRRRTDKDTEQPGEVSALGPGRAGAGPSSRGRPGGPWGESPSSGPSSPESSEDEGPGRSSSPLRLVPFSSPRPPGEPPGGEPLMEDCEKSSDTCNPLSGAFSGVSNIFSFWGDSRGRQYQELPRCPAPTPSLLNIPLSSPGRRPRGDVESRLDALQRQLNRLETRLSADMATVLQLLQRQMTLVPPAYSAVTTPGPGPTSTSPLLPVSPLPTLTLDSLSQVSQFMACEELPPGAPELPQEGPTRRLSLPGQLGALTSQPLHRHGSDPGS

The experiment concerns the target human ether-à-go-go-related gene (hERG) potassium channel (human, UniProt Q12809). The experiment in a line: primary screen, population patch clamp on CHO cells stably expressing hERG; higher = less effect of the substance.
Consider `CCOC(=O)/C(N=Nc1sc(C(=O)OC)c(C)c1C(=O)OCC)=C(\O)CCl`, for which the “hERG current change (%, negative = inhibition) at 1uM” value turned out to be 14.4%.

On to `CCOC(=O)c1c(N)sc2c1CCCC2`, for which the “hERG current change (%, negative = inhibition) at 1uM” value is given as 15.1%.

For the compound `O=C(CSc1ccc2nnc(-c3ccccn3)n2n1)Nc1ccc2c(c1)OCO2`, the “hERG current change (%, negative = inhibition) at 1uM” value turned out to be 2.61%.

As for `Cc1cc(C)c(C)c(C(=O)c2ccccc2C(=O)O)c1C`, the “hERG current change (%, negative = inhibition) at 1uM” value is 6.64%.

In the case of `COc1ccc(C(CNC(=O)c2ccc(C)o2)N2CCOCC2)cc1` (stereo not shown), the “hERG current change (%, negative = inhibition) at 1uM” value was -1.5%.

`CCOC(=O)c1c(CN2CCCCC2)n(C)c2cc(Br)c(O)cc12`: the “hERG current change (%, negative = inhibition) at 1uM” value is -68.8%.

As for `CCCn1c(=O)c(C(=O)Nc2ccccc2C(=O)OCC)c(O)c2ccccc21`, the “hERG current change (%, negative = inhibition) at 1uM” value stood at 16.2%.

Regarding `Cn1c2ccccc2c2c(C(=O)NCc3ccco3)cn(C3CCCCC3)c(=O)c21`, the “hERG current change (%, negative = inhibition) at 1uM” value is on record as 7.44%.

On to `O=C(N/C(=C/c1cn(-c2ccccc2)nc1-c1ccccc1)C(=O)N1CCOCC1)c1ccc(Cl)cc1Cl`, for which the “hERG current change (%, negative = inhibition) at 1uM” value is 24.2%.

As to `CCN(CC(=O)NCc1ccc(Cl)cc1)C(=O)NCc1ccc(Cl)cc1`, the “hERG current change (%, negative = inhibition) at 1uM” value was -54.1%.

As to `Cc1ccccc1CN1CCC(n2nccc2NC(=O)CCCc2ccccc2)CC1`, the “hERG current change (%, negative = inhibition) at 1uM” value was 7.05%.

Turning to `CCCCCCn1cc(C(=O)O)c(=O)c2ccccc21`, the “hERG current change (%, negative = inhibition) at 1uM” value is -84.4%.

Consider `COc1ccc(C(=O)Nc2nnc(-c3cccs3)s2)cc1`, for which the “hERG current change (%, negative = inhibition) at 1uM” value is given as 18.6%.

With `CC(=O)NS(=O)(=O)c1ccc(NC(=O)CC(C)c2ccccc2)cc1` (stereo not shown), the “hERG current change (%, negative = inhibition) at 1uM” value is 2.97%.

As to `COc1ccccc1-n1c(-c2ccccc2)c[n+]2c1CCc1ccccc1-2.[Br-]`, the “hERG current change (%, negative = inhibition) at 1uM” value is recorded as -34.7%.

`CC(C)n1c(/C=C/[C@H](O)C[C@H](O)CC(=O)[O-])c(-c2ccc(F)cc2)c2ccccc21.[Na+]`: the “hERG current change (%, negative = inhibition) at 1uM” value came to 11.8%.

Turning to `CC(C)(C)CC(=O)OCC(=O)Nc1cc(C(C)(C)C)nn1-c1ccccc1`, the “hERG current change (%, negative = inhibition) at 1uM” value is recorded as -12.9%.

Turning to `Cc1[nH]c2ccccc2c1/C=C/c1nc2ccccc2c(=O)n1-c1cccc([N+](=O)[O-])c1`, the “hERG current change (%, negative = inhibition) at 1uM” value was determined as 8.08%.

`Cc1ccc(OCC(=O)NNC(=O)CSc2nnc(-c3ccc(C)cc3)n2C)cc1`: the “hERG current change (%, negative = inhibition) at 1uM” value was found to be 7.24%.

`CN(CC(=O)Nc1ccccc1Br)C(=O)c1sccc1-c1ccccc1`: the “hERG current change (%, negative = inhibition) at 1uM” value is recorded as -0.469%.

In the case of `O=C(NCc1ccccc1)C(c1ccco1)N(C(=O)c1csnn1)C1CC1` (stereo not shown), the “hERG current change (%, negative = inhibition) at 1uM” value was 11.6%.

For the compound `O=C(CC1CCCCC1)NCc1ccco1`, the “hERG current change (%, negative = inhibition) at 1uM” value was 7.39%.

For `COc1cc(O)c(C(CCN2CCCCC2)c2ccc3c(c2)OCO3)c(OC)c1` (stereo not shown), the “hERG current change (%, negative = inhibition) at 1uM” value is -72.1%.

Take `COc1ccccc1-n1c(SC(C)C(=O)NCC2CCCO2)nc2cc(Cl)ccc2c1=O` (stereo not shown): the “hERG current change (%, negative = inhibition) at 1uM” value turned out to be 12.1%.

Consider `CSc1nc(-c2ccco2)cc(C(F)(F)F)c1C#N`, for which the “hERG current change (%, negative = inhibition) at 1uM” value was found to be 12%.

For `COc1cc2c(cc1OC)[C@H](Cc1ccc(O)cc1)NCC2`, the “hERG current change (%, negative = inhibition) at 1uM” value was found to be 10.8%.

For `COc1cc2c(cc1OC)CN(CC(=O)Nc1ccc(Cl)cc1Cl)CC2`, the “hERG current change (%, negative = inhibition) at 1uM” value was 2.03%.

Take `CN1CCN(c2ccc(Cl)cc2NC(=O)CCN2C(=O)c3ccccc3C2=O)CC1`: the “hERG current change (%, negative = inhibition) at 1uM” value worked out at 6.75%.

For `COc1ccccc1-n1c([S-])c(C(=O)Nc2ccccc2C(F)(F)F)[n+]2ccc(C(=O)NCCO)cc12`, the “hERG current change (%, negative = inhibition) at 1uM” value is listed as 12.9%.

As to `COc1ccc(S(=O)(=O)N2CCN(C/C=C/c3ccccc3)CC2)cc1F`, the “hERG current change (%, negative = inhibition) at 1uM” value is recorded as 8.5%.

On to `Cc1cccc2nc(-c3ccco3)c(Nc3ccc4c(c3)OCO4)n12`, for which the “hERG current change (%, negative = inhibition) at 1uM” value was 5.48%.

As to `CCCCN(CC)CCCNC(=O)c1ccc(CS(=O)(=O)c2c(Cl)cccc2Cl)o1`, the “hERG current change (%, negative = inhibition) at 1uM” value is -8.53%.

Consider `COc1ccc2nc(C)cc(N3CCN(S(=O)(=O)c4ccccc4F)CC3)c2c1`, for which the “hERG current change (%, negative = inhibition) at 1uM” value is -62.2%.

For `CCOC(=O)c1c(CSc2ccsc2)n(C)c2cc(Br)c(O)c(CN(C)C)c12.Cl`, the “hERG current change (%, negative = inhibition) at 1uM” value is reported as -88.5%.

Take `Cl.Nc1ccc(N2CCN(CCCCN3C(=O)C4CCCN4C3=O)CC2)cc1.O` (stereo not shown): the “hERG current change (%, negative = inhibition) at 1uM” value is recorded as 18.3%.

Regarding `CC1=C(C(N)=O)C(c2ccc(Br)cc2)n2nc(CCCO)nc2N1` (stereo not shown), the “hERG current change (%, negative = inhibition) at 1uM” value is recorded as 13.1%.

For `O=C(NCc1ccncc1)C(=O)NCC(c1ccco1)N1CCN(c2ccccc2)CC1` (stereo not shown), the “hERG current change (%, negative = inhibition) at 1uM” value is reported as 3.03%.

With `N=c1c(C(=O)NC2CCCCC2)cc2c(=O)n3ccccc3nc2n1Cc1cccnc1`, the “hERG current change (%, negative = inhibition) at 1uM” value was -50.6%.

Consider `c1ccc(Cn2c3ccccc3c3nnc(SCCN4CCCCC4)nc32)cc1`, for which the “hERG current change (%, negative = inhibition) at 1uM” value was determined as -6.31%.

As for `CC(=O)N1CCN(CC(=O)Nc2ccccc2Sc2ccc(Cl)cc2)CC1`, the “hERG current change (%, negative = inhibition) at 1uM” value is listed as -58.3%.
